Consider 8 molecules from PubChem BioAssay.

For assay [1], the system named is Human papillomavirus type 1a protein E7 (residues 44-93). Nature of the assay: small molecules binding HPV E7 44-93 – biochemical, small-molecule microarray, residues 44-93, 635 nm fluorescence, primary screen (AID 1108).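 Note: E7 fragment applied at 1 µg/mL in TBST for 1 h at 4 C; score combines spot fluorescence with its signal to noise ratio.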 As to conditions: fluorescence 635 nm, higher = more signal.
Assay [2] can be described thus: hepatitis C replication reporter changes, two-sided – Huh7 cells, luciferase reporter, HCV replication inhibitor project, primary screen (AID 1109).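 Note: huh7 hepatoma cells harbouring a luciferase neomycin HCV replicon reporter; luciferase luminescence as measure of HCV replicon replication; test concentration not given here.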 Conditions: Huh7 HCV replicon luciferase reporter, 48 h; higher = more signal.
Assay [3] addresses Left-right determination factor 2 (Homo sapiens) (UniProt O00292). Nature of the assay: small molecules binding LEFTY2 protein – biochemical, small-molecule microarray, 635 nm fluorescence scan, primary screen (AID 1110). Conditions: higher = more signal.
Assay [4] concerns the target Calmodulin-1 (Homo sapiens) (UniProt P0DP23). Nature of the assay: small molecules binding calmodulin-1 with EGTA – biochemical, small-molecule microarray, Cy5-labelled CALM1, profiling panel (AID 1111).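 Note: labelled calmodulin applied in Tris saline Tween buffer holding calcium plus EGTA and DTT.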 Conditions: Cy5-CALM1 binding fluorescence, higher = more signal.
Assay [5] shares this target. Nature of the assay: small molecules binding Ca-loaded calmodulin-1 – biochemical, small-molecule microarray, Cy5-labelled CALM1, plus calcium, artefact control for SMM control-protein annotation, profiling panel (AID 1112).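 Note: score merges spot fluorescence with signal to noise from triplicate slides.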 Conditions: Cy5-CALM1 binding fluorescence, higher = more signal.
Assay [6] in a line: probe aWnt5a binding to arrayed compounds – biochemical, biotinylated probe, 635/667 nm fluorescence, primary screen (AID 1113).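 Note: score merges 667 nm fluorescence intensity with signal-to-noise per printed feature.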 As to conditions: small-molecule microarray, higher = more signal.
Assay [7] can be described thus: probe aShh binding to arrayed compounds – biochemical, biotinylated probe, 635/667 nm fluorescence, primary screen (AID 1114).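 Note: probe is biotin-labelled aShh protein from a stem cell growth factor screen; measures binding of labelled protein to compounds printed on the slide; score merges feature fluorescence at 667 nm with signal-to-noise.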 Conditions: small-molecule microarray, higher = more signal.
The nature of assay [8]: probe aNog binding to arrayed compounds – biochemical, biotinylated probe, 635/667 nm fluorescence, primary screen (AID 1115).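 Note: probe is biotinylated aNog protein used at 0.15 µg/mL for 1 h at 4 C; z-score combines 667 nm fluorescence of each spot with its signal to noise.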 Conditions: small-molecule microarray, higher = more signal.
Assay [9] has as its target Torsin-1A-interacting protein 1 (Homo sapiens) (UniProt Q5JTV8). Nature of the assay: compound microarray binding of lysate hLAP1 – cell lysate, small-molecule microarray, COS7 lysate, 635/667 nm fluorescence, primary screen (AID 1116). As to conditions: 635 nm fluorescence, higher = more signal.
In assay [10] the target is Alpha-bungarotoxin (Bungarus multicinctus) (UniProt P60615). Nature of the assay: compounds binding labelled alpha-BTX control protein – biochemical, small-molecule microarray, Alexa647 label, 635/667 nm fluorescence, artefact control for SMM control protein annotation, profiling panel (AID 1117). As to conditions: alpha-BTX-A647 binding fluorescence, higher = more signal.

The target in the next assay is Albumin (Bos taurus) (UniProt P02769). Nature of the assay: compounds binding labelled BSA control protein – biochemical, small-molecule microarray, Alexa647 label, 635/667 nm fluorescence, artefact control for SMM control protein annotation, profiling panel (AID 1118).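 Note: score merges 667 nm emission intensity and signal-to-noise per printed compound spot.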 As to conditions: BSA-A647 binding, fluorescence 635 nm, higher = more signal.
A short description of assay [11]: probe aXIP binding to arrayed compounds – biochemical, NeuroSMM set, 635/667 nm fluorescence, primary screen (AID 1119).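 Note: probe is the protein aXip251-270 applied at 1 µg/mL to compound-printed slides; binding of probe to printed compounds measured as 667 nm fluorescence plus signal to noise.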 As to conditions: small-molecule microarray, higher = more signal, called active from +8 up or from −8 down.
A short description of assay [12]: probe aNOTCH3 binding on compound microarray – biochemical, small-molecule microarray, 635/667 nm fluorescence, primary screen (AID 1120).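 Note: probe is a biotin-tagged antibody raised against NOTCH3 rather than NOTCH3 protein; score merges spot fluorescence near 667 nm with spot signal to noise.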 Conditions: higher = more signal.
Assay [13] in a line: probe aNOTCH2 binding on compound microarray – biochemical, small-molecule microarray, 635/667 nm fluorescence, primary screen (AID 1121).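 Note: score merges feature fluorescence read at 667 nm with its signal to noise.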 Conditions: higher = more signal.
The target of assay [14] is Carbonic anhydrase 2 (Homo sapiens) (UniProt P00918). Nature of the assay: compounds binding carbonic anhydrase 2 – biochemical, small-molecule microarray, Alexa647-labelled CAII, profiling panel (AID 1122). As to conditions: CAII-A647 binding fluorescence, higher = more signal.
A short description of assay [15]: COS7 lysate on small-molecule microarray, probe aHis, 635 nm (AID 1123).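 Note: z-score combines 667nm fluorescence intensity with signal-to-noise per printed compound spot.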 Conditions: COS7 cell lysate, fluorescence, higher = more signal.
A short description of assay [16]: probe aLAP1 signal on lysate-treated microarray – cell lysate, small-molecule microarray, COS7 lysate, primary screen (AID 1124).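 Note: lysate comes from COS7 cells expressing LAP1 and is applied at 0.3 µg/mL; score merges spot fluorescence near 667 nm with signal-to-noise over triplicate slides.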 Conditions: probe aLAP1, fluorescence, higher = more signal.
The next assay has as its system Sam68 (KHDRBS1). Nature of the assay: compounds binding KHDRBS1 protein – biochemical, small-molecule microarray, 635 nm fluorescence, primary screen (AID 1125).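 Note: score merges 667 nm channel intensity with signal to noise over triplicate slides.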 Conditions: higher = more signal.
Assay [17] has as its system Chordin-like protein 2 (CHRDL2). Nature of the assay: compounds binding chordin-like 2 – biochemical, small-molecule microarray, 635 nm fluorescence, primary screen (AID 1126).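 Note: printed compound slides probed with Chrdl2 protein at 4 µg/mL for 1 h at 4 C; score merges 667 nm emission intensity with signal to noise over three replicate slides.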 Conditions: fluorescence 635 nm, higher = more signal.
Assay [18] concerns the target Concanavalin-A (Canavalia ensiformis) (UniProt P02866). Nature of the assay: compounds binding concanavalin A lectin – biochemical, small-molecule microarray, Alexa647 label, 635 nm, artefact control for SMM control protein annotation, primary screen (AID 1127).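 Note: z combines 667 nm emission intensity with signal-to-noise across three replicate slides.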 Conditions: ConA-A647 binding fluorescence, higher = more signal.

The source made the active and inactive calls.

Chain of Left-right determination factor 2 (Homo sapiens) (O00292 whole entry, looked up): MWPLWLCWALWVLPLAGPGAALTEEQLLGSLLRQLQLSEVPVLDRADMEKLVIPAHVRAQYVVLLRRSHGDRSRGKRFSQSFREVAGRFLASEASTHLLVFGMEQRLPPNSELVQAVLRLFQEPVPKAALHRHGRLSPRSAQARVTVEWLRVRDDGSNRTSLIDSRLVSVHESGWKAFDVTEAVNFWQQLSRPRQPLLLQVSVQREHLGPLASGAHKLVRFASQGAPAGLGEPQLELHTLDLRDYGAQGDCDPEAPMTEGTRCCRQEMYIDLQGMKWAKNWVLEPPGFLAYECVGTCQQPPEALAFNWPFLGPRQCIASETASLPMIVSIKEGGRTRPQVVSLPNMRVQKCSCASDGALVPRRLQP
Chain of Albumin (Bos taurus) (P02769 whole entry, looked up): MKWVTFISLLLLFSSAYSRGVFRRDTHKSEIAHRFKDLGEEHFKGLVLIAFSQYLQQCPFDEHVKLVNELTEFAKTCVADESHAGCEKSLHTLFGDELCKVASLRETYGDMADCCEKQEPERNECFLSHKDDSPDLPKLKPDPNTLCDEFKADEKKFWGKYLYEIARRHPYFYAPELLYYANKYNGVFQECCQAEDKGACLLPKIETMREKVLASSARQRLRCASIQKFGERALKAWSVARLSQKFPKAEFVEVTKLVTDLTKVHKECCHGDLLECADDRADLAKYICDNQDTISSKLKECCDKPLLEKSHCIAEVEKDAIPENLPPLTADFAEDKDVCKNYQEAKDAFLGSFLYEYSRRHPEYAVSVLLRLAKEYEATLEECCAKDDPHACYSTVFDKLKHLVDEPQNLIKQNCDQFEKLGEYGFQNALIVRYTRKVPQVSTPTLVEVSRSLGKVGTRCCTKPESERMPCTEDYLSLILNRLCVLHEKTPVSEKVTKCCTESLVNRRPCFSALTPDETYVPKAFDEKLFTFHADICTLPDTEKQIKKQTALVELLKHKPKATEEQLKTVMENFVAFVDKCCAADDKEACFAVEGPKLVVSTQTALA
Chain of Concanavalin-A (Canavalia ensiformis) (P02866 whole entry, looked up): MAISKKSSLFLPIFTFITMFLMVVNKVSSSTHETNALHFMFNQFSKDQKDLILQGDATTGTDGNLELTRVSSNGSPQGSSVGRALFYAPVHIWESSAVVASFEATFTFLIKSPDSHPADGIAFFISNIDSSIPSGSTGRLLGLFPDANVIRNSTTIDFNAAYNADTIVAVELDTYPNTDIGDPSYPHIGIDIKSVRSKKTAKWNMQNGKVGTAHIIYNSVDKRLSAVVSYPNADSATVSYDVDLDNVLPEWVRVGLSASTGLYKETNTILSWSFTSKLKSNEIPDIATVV
Chain of Torsin-1A-interacting protein 1 (Homo sapiens) (Q5JTV8 whole entry, looked up): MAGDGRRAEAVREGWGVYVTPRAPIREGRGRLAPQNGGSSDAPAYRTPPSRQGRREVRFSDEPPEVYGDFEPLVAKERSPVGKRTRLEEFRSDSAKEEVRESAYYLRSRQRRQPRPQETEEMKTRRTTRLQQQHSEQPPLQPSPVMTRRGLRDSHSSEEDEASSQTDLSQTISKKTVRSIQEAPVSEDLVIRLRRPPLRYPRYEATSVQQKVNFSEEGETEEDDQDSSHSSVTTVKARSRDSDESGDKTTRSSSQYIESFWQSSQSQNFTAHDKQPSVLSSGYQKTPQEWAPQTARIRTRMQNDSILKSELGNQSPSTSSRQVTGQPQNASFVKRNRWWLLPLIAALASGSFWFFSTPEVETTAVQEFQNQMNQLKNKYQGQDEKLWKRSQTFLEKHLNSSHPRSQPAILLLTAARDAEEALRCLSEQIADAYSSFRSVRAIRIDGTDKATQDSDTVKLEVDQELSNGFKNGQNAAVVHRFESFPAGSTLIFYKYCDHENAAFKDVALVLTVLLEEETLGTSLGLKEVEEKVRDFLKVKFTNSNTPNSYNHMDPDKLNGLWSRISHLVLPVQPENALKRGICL
Chain of Alpha-bungarotoxin (Bungarus multicinctus) (P60615 whole entry, looked up): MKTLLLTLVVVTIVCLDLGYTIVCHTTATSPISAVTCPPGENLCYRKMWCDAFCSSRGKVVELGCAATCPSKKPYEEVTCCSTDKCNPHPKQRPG

As for `COc1cc(C(O)C2C=CC3C(=O)N(c4ccccc4)C(=O)C3N2Nc2ccc(C#N)cc2)cc(OC)c1OC` (stereo not given), the composite z-score in assay [1] was determined as 0.626; in [3], 0.305; in [4], 2.23; in [5], 1.19; in assay [6], 0.0115; in [7], 0.214. The composite z-score in assay [8] was determined as 1.42; in [9], 1.52; in assay [10] it was 2.79; with Albumin (Bos taurus), 1.01; in assay [12], 0.178; in assay [13], 0.135. Further, the composite z-score was 0.883 in [14]; 3.23 in assay [15]; 1.26 in assay [16]; 1.32 in the assay with Sam68 (KHDRBS1); -1.05 in [17]; 1.21 in assay [18]. Besides, the z-score in assay [2] worked out at 0.0783. Besides, the composite Z-score in assay [11] was 0.0402 (inactive).

`N[C@@H](Cc1ccccc1)Cn1cc(-c2ccccc2)nn1`: the composite z-score is 0.18 in assay [1]; -0.339 in assay [3]; -0.197 in assay [4]; -0.574 in assay [5]; -0.027 in [6]; -0.206 in [7]. The composite z-score in assay [8] is -0.329; in assay [9], 0.119; in assay [10], 0.588; with Albumin (Bos taurus), 0.656; in assay [12] it was 0.0879; in [13], -0.053. Also, the composite z-score in assay [14] was -0.062; in assay [15] it was 0.281; in assay [16], 0.954; in the assay on Sam68 (KHDRBS1), 0.406; in assay [17] it was 0.53; in [18], -0.109. Moreover, the z-score in [2] is -0.65. Moreover, the composite Z-score in [11] is -0.254 (inactive).

As to `CC(c1ccccc1)C(O)C1C=CC2C(=O)NC(=O)C2N1Nc1ccccn1` (stereo not given), the composite z-score in [1] was 1.35; in assay [3], 0.313; in [4] it was -0.104; in assay [5] it was -0.487; in [6], -0.0478; in assay [7], -0.138. The composite z-score in [8] came out at 0.496; in [9], 0.903; in [10], 0.672; in the assay with Albumin (Bos taurus) it was 0.183; in [12] it was 0.0876; in assay [13] it was 0.0012. Besides, the composite z-score came to 0.531 in [14]; 0.954 in assay [15]; 0.398 in [16]; 1.1 with Sam68 (KHDRBS1); 0.407 in [17]; 0.901 in [18]. The same molecule displayed a z-score in [2] of 0.355. Also, the composite Z-score in assay [11] was 0.239 (inactive).

Regarding `O=C1N(CCS(=O)(=O)c2ccccc2)c2ccccc2C[C@@]12COC(c1ccc(OCCCO)cc1)=N2`, the composite z-score in assay [1] worked out at 1.09; in assay [3] it was 0.428; in [4], 0.417; in [5], 0.445; in assay [6] it was 0.152; in assay [7], 0.0124. For the same molecule, the composite z-score in [8] is 0.69; in assay [9], 0.99; in assay [10] it was -0.103; in the assay with Albumin (Bos taurus), -0.746; in assay [12] it was 0.364; in assay [13], 0.314. Moreover, the composite z-score in assay [14] amounted to 0.636; in [15], 2.4; in assay [16], 0.266; in the assay on Sam68 (KHDRBS1), 1.3; in assay [17] it was 0.866; in assay [18], 1.15. Moreover, in [2], the z-score is -1.49. Also, the composite Z-score in assay [11] is -0.279 (inactive).

As for `COC(=O)c1ccc(C(O)C2C=CC3C(=O)N(c4ccccc4)C(=O)C3N2Nc2ccc(C#N)cc2)o1` (stereo not given), the composite z-score is 1.18 in assay [1]; 0.196 in assay [3]; -0.118 in assay [4]; -0.637 in assay [5]; 0.0136 in assay [6]; 0.582 in assay [7]. In addition, the composite z-score in assay [8] was 0.363; in assay [9], 0.681; in assay [10] it was -0.187; in the assay with Albumin (Bos taurus) it was 0.887; in assay [12] it was 0.0282; in assay [13], -0.0878. The composite z-score amounted to 0.436 in assay [14]; 2.85 in assay [15]; 0.387 in [16]; 0.735 in the assay with Sam68 (KHDRBS1); 0.0997 in assay [17]; 0.635 in assay [18]. Further, the z-score in assay [2] was -0.133. In addition, in assay [11], the composite Z-score was -0.336 (inactive).

For the molecule `O=C/C=C/c1ccc(Cl)cc1`, the composite z-score is -1.74 in [1]; 0.163 in assay [3]; -0.925 in assay [4]; -0.0367 in assay [5]; -0.0846 in assay [6]; -0.147 in assay [7]. The composite z-score was -0.426 in [8]; -0.381 in assay [9]; 0.0933 in assay [10]; -1.04 with Albumin (Bos taurus); -0.186 in assay [12]; -0.127 in assay [13]. Besides, the composite z-score in [14] is -0.457; in assay [15] it was -0.267; in assay [16] it was -0.565; in the assay on Sam68 (KHDRBS1), -1.01; in assay [17], 0.0502; in assay [18], -0.184. The molecule further came in with a z-score in assay [2] of -0.482. In assay [11], the composite Z-score is 0.411 (inactive).

For `C=CCC(OC(C)=O)[C@@H]1[C@@H](N(Cc2ccc(-c3ccccc3)cc2)C(=O)Cc2ccc(F)cc2)c2cc(OCCCO)ccc2N1C(=O)c1ccc2ccccc2n1` (stereo not given in full), the composite z-score in assay [1] is -0.689; in assay [3], -0.456; in assay [4] it was 0.168; in [5], 0.72; in assay [6] it was -0.0125; in assay [7] it was -0.206. Moreover, the composite z-score was -0.395 in assay [8]; 0.79 in assay [9]; 0.414 in [10]; 0.59 with Albumin (Bos taurus); 0.0653 in assay [12]; -0.0796 in assay [13]. In addition, the composite z-score in assay [14] is -0.161; in assay [15], 0.164; in assay [16] it was 0.0508; in the assay with Sam68 (KHDRBS1), -0.0112; in assay [17] it was 0.255; in assay [18], -0.526. In [2], this molecule returned a z-score of -0.213. In assay [11], the composite Z-score is -1.01 (inactive).

With `[N-]=[N+]=NCc1ccccc1[C@@H]1OC(c2ccc(OCCCO)cc2)=N[C@]1(Cc1ccccc1)C(=O)N1CCCCC1`, the composite z-score in assay [1] came to 1.39; in [3], 0.232; in assay [4], 1.4; in assay [5], 0.955; in [6] it was 0.0136; in assay [7], 0.369. The composite z-score was 0.733 in assay [8]; 1.27 in assay [9]; 1.14 in [10]; 0.763 with Albumin (Bos taurus); 0.211 in assay [12]; 0.0215 in [13]. Also, the composite z-score in assay [14] was 0.471; in [15], 1.52; in [16], -0.0921; in the assay on Sam68 (KHDRBS1) it was 1.32; in [17] it was 0.581; in assay [18] it was 1.14. The molecule also yielded a z-score in [2] of -2.79. In addition, the composite Z-score in [11] is -0.623 (inactive).
